# Laboratory results: PubChem BioAssay (EPA / NIEHS)
# Active and inactive are the calls of the source. The calls were made as follows: active = hit-call score of the fitted dose curve at least 0.9, where 1 is the maximum; inactive = score below 0.9.
# Experiments:
# Conditions in all cases: mRNA level, 48 h; actives raise or lower the signal
# HGF (gene 3082) = assay: LTEA_HepaRG_HGF: Life Technologies and Expression Analysis (LTEA) Assay for Hepatocyte Growth Facto (HGF) using HepaRG (AID 2283505)
# Procedure, shortened: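 Using HepaRG monolayers kept in 0.5% DMSO, chemicals were tested in duplicate over eight half-log concentrations from 100 uM for 48 h. Endpoint: HGF mRNA change relative to DMSO, normalized to ACTB/GAPDH/POLR2A.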
# [1] = read-out: Insulin Like Growth Factor 1 (IGF1), IGF1 (gene 3479); assay: LTEA_HepaRG_IGF1: Life Technologies and Expression Analysis (LTEA) Assay for Insulin Like Growth Factor 1 (IGF1) using HepaRG (AID 2283506)
# Procedure, shortened: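 Expression measured by TaqMan qRT-PCR on a Fluidigm array, with three housekeeping genes for normalisation, after 48 h treatment of HepaRG cells. Top concentration 100 uM with half-log steps, 0.5% DMSO vehicle, bidirectional fit.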
# [2] = read-out: Intercellular Adhesion Molecule 1 (ICAM1), ICAM1 (gene 3383); assay: LTEA_HepaRG_ICAM1: Life Technologies and Expression Analysis (LTEA) Assay for Intercellular Adhesion Molecule 1 (ICAM1) using HepaRG (AID 2283507)
# Procedure, shortened: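 Using the human liver line HepaRG, compounds are tested in duplicate over 48 h at concentrations up to 100 uM. Expression is determined by TaqMan qRT-PCR, normalized to endogenous controls, and analysed relative to 0.5% DMSO vehicle.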
# [3] = read-out: Insulin-like growth factor-binding protein 1 (IGFBP1), IGFBP1 (gene 3484); assay: LTEA_HepaRG_IGFBP1: Life Technologies and Expression Analysis (LTEA) Assay for Insulin-like growth factor-binding protein 1 (IGFBP1) using HepaRG (AID 2283508)
# Procedure, shortened: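 HepaRG, 48 h, 8 conc. (max 100 uM, half-log), duplicates, 0.5% DMSO. Readout: TaqMan qRT-PCR, ACTB/GAPDH/POLR2A normalisation. Fit: bidirectional vs DMSO.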
# [4] = read-out: Interleukin 6 Receptor (IL6R), IL6R (gene 3570); assay: LTEA_HepaRG_IL6R: Life Technologies and Expression Analysis (LTEA) Assay for Interleukin 6 Receptor (IL6R) using HepaRG (AID 2283510)
# Procedure, shortened: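 IL6R transcript level by qRT-PCR after 48 h chemical exposure (8-point, half-log, max 100 uM, 0.5% DMSO vehicle) of HepaRG cells in serum-free induction medium. Normalized to three housekeeping genes; curves fitted in both directions relative to DMSO.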
# [5] = read-out: Potassium channel subfamily K member 1 (KCNK1), KCNK1 (gene 3775); assay: LTEA_HepaRG_KCNK1: Life Technologies and Expression Analysis (LTEA) Assay for Potassium channel subfamily K member 1 (KCNK1) using HepaRG (AID 2283511)
# Procedure, shortened: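 KCNK1 transcript measured by TaqMan qRT-PCR against three housekeeping genes, after HepaRG cells were treated 48 h with eight half-log concentrations (top 100 uM, 0.5% DMSO). Curves fitted bidirectionally relative to vehicle.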
# [6] = read-out: Keratin 19 (KRT19), KRT19 (gene 3880); assay: LTEA_HepaRG_KRT19: Life Technologies and Expression Analysis (LTEA) Assay for Keratin 19 (KRT19) using HepaRG (AID 2283512)
# Procedure, shortened: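 Readout is qRT-PCR of KRT19 mRNA, normalized to ACTB, GAPDH and POLR2A, from HepaRG cells treated 48 h with eight-point half-log dilutions topping at 100 uM. Activity in either direction is scored relative to 0.5% DMSO vehicle.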
# [7] = read-out: JUN Transcription Factor, JUN (gene 3725); assay: LTEA_HepaRG_JUN: Life Technologies and Expression Analysis (LTEA) Assay for JUN Transcription Factor using HepaRG (AID 2283513)
# Procedure, shortened: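 mRNA measured by TaqMan qRT-PCR after 48 h chemical exposure of HepaRG cultures; normalization to three housekeeping genes. Duplicate eight-point half-log curves from 100 uM in 0.5% DMSO; gain or loss fitted against DMSO baseline.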
# [8] = read-out: Lipase C (LIPC), LIPC (gene 3990); assay: LTEA_HepaRG_LIPC: Life Technologies and Expression Analysis (LTEA) Assay for Lipase C (LIPC) using HepaRG (AID 2283514)
# Procedure, shortened: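 LIPC expression was quantified by qRT-PCR against three housekeeping genes (ACTB, GAPDH, POLR2A). Differentiated human HepaRG cells received eight half-log doses (top 100 uM, 0.5% DMSO) in duplicate for 48 h; fitting bidirectional relative to DMSO.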
# [9] = read-out: Lipoprotein lipase (LPL), LPL (gene 4023); assay: LTEA_HepaRG_LPL: Life Technologies and Expression Analysis (LTEA) Assay for Lipoprotein lipase (LPL) using HepaRG (AID 2283515)
# Procedure, shortened: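 LPL transcript levels quantified by TaqMan qRT-PCR against three housekeeping genes after 48 h chemical treatment of HepaRG cells. Eight-point half-log series from 100 uM in 0.5% DMSO, tested in duplicate; bidirectional fitting versus vehicle.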
# [10] = read-out: MicroRNA 122 (MIR122), gene 406906; assay: LTEA_HepaRG_MIR122: Life Technologies and Expression Analysis (LTEA) Assay for MicroRNA 122 (MIR122) using HepaRG (AID 2283516); also: the transcript read is the microRNA miR-122
# Procedure, shortened: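 Expression measured by microfluidic qRT-PCR with three housekeeping genes for normalisation, after 48 h treatment of HepaRG cultures. Eight concentrations (top 100 uM, half-log steps, 0.5% DMSO vehicle) in duplicate; gain or loss fitted relative to vehicle.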
# [11] = read-out: matrix metalloproteinase-10 (MMP10), MMP10 (gene 4319); assay: LTEA_HepaRG_MMP10: Life Technologies and Expression Analysis (LTEA) Assay for matrix metalloproteinase-10 (MMP10) using HepaRG (AID 2283517)
# Procedure, shortened: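 Expression measured by TaqMan qRT-PCR with ACTB/GAPDH/POLR2A normalisation after 48 h chemical exposure of HepaRG cells. Eight half-log concentrations, top 100 uM, 0.5% DMSO vehicle, duplicates; gain or loss fitted against vehicle.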
# MYC, MYC (gene 4609) = assay: LTEA_HepaRG_MYC: Life Technologies and Expression Analysis (LTEA) Assay for MYC using HepaRG (AID 2283518)
# Procedure, shortened: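 Expression changes were scored by TaqMan qRT-PCR with ACTB, GAPDH and POLR2A normalization. Cultures in serum-free induction medium received duplicate 8-point concentration series, highest 100 uM, for 48 h; DMSO (0.5%) served as baseline.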
# [12] = read-out: matrix metalloproteinase-3 (MMP3), MMP3 (gene 4314); assay: LTEA_HepaRG_MMP3: Life Technologies and Expression Analysis (LTEA) Assay for matrix metalloproteinase-3 (MMP3) using HepaRG (AID 2283519)
# Procedure, shortened: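 Fluidigm-based TaqMan qRT-PCR, normalized to ACTB, GAPDH and POLR2A and fitted bidirectionally versus 0.5% DMSO, measured transcript levels. Treatment: duplicate 48 h exposures of HepaRG cells, ~100,000/well, to eight half-log concentrations topping at 100 uM.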
# [13] = read-out: Paternally Expressed 10 (PEG10), PEG10 (gene 23089); assay: LTEA_HepaRG_PEG10: Life Technologies and Expression Analysis (LTEA) Assay for Paternally Expressed 10 (PEG10) using HepaRG (AID 2283520);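 as to AC50: PEG10 transcript by qRT-PCR normalised to ACTB GAPDH and POLR2A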
# Procedure, shortened: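 PEG10 transcript measured by Fluidigm qRT-PCR, normalized to three housekeeping genes, in HepaRG cells treated 48 h (highest 100 uM, half-log steps, 0.5% DMSO vehicle). Cells plated 48 h before switching to serum-free induction medium.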
# [14] = read-out: Nuclear factor NF-kappa-B p105 subunit (Homo sapiens) (UniProt P19838); assay: LTEA_HepaRG_NFKB1: Life Technologies and Expression Analysis (LTEA) Assay for Nuclear Factor Kappa B Subunit 1 (NFKB1) using HepaRG (AID 2283521);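 as to outcome: TaqMan qRT-PCR transcript normalised to ACTB GAPDH and POLR2A housekeeping genes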
# Procedure, shortened: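 Differentiated human HepaRG cells in serum-free induction medium with 0.5% DMSO were exposed for 48 h to eight half-log concentrations, top 100 uM, in duplicate. NFKB1 mRNA measured by Fluidigm TaqMan qRT-PCR, normalised to ACTB, GAPDH and POLR2A; bidirectional fit versus DMSO.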
# [15] = read-out: Protein phosphatase 2A (PPP2R4), PTPA (gene 5524); assay: LTEA_HepaRG_PPP2R4: Life Technologies and Expression Analysis (LTEA) Assay for Protein phosphatase 2A (PPP2R4) using HepaRG (AID 2283522)
# Procedure, shortened: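 Expression was quantified by Fluidigm qRT-PCR normalised to three housekeeping genes after 48 h treatment. Human HepaRG cells received an 8-point series from 100 µM downward by half-logs, in duplicate with 0.5% DMSO vehicle and 1 mM phenobarbital as induction control.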
# [16] = read-out: Phosphatase and tensin (PTEN), PTEN (gene 5728); assay: LTEA_HepaRG_PTEN: Life Technologies and Expression Analysis (LTEA) Assay for Phosphatase and tensin (PTEN) using HepaRG (AID 2283523)
# Procedure, shortened: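 Read-out: TaqMan qRT-PCR of PTEN transcript, normalized to three housekeeping genes, fitted in both directions against 0.5% DMSO. Differentiated human HepaRG cultures received chemicals for 48 h, eight-point half-log series topping at 100 uM.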
# [17] = read-out: solute carrier (SLC22A1), SLC22A1 (gene 6580); assay: LTEA_HepaRG_SLC22A1: Life Technologies and Expression Analysis (LTEA) Assay for solute carrier (SLC22A1) using HepaRG (AID 2283524)
# Procedure, shortened: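 Transcript level of SLC22A1 quantified by qRT-PCR (normalized to three housekeeping genes) after 48 h chemical exposure of HepaRG cells, eight concentrations up to 100 µM, half-log steps, 0.5% DMSO vehicle. Gain or loss relative to DMSO fitted bidirectionally.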
# [18] = read-out: NAD(P)H dehydrogenase [quinone] 1 (NQO1), NQO1 (gene 1728); assay: LTEA_HepaRG_NQO1: Life Technologies and Expression Analysis (LTEA) Assay for NAD(P)H dehydrogenase [quinone] 1 (NQO1) using HepaRG (AID 2283526)
# Procedure, shortened: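 NQO1 transcript induction or loss measured by TaqMan qRT-PCR, referenced to three housekeeping genes and fitted bidirectionally against 0.5% DMSO. HepaRG cultures exposed 48 h, duplicate, eight-point half-log series, top 100 uM.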
# Chain of Nuclear factor NF-kappa-B p105 subunit (Homo sapiens) (P19838 whole entry, looked up): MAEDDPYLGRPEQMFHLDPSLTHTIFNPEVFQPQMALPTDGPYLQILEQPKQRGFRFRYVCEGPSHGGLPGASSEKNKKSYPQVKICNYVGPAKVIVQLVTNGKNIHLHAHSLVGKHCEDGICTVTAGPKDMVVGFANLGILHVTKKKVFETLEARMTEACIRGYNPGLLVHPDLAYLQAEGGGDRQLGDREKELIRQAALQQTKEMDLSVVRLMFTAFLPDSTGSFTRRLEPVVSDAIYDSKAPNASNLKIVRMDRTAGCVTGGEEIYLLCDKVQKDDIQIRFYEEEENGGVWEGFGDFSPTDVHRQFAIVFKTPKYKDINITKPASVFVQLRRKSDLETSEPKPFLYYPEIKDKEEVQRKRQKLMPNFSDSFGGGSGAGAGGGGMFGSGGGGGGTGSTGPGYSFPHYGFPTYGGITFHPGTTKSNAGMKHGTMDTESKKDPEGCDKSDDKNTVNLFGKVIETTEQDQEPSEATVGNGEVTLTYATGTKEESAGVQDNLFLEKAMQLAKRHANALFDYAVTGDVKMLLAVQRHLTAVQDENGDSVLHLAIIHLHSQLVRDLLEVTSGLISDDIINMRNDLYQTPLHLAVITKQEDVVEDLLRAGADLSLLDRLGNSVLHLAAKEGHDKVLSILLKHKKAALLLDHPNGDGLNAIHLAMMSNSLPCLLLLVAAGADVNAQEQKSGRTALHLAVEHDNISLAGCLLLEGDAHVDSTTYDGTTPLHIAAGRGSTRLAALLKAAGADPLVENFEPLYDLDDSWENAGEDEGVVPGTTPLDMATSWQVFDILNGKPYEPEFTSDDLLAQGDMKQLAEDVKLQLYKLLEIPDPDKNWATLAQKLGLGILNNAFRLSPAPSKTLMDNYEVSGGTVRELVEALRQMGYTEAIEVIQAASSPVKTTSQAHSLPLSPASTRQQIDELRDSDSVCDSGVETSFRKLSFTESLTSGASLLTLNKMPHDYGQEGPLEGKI
compound,measurement,setting,value
Clc1cccc(Cl)c1,outcome,HGF (gene 3082),inactive
same,outcome,[1],inactive
same,outcome,[2],inactive
same,outcome,[3],inactive
same,outcome,[4],inactive
same,outcome,[5],inactive
same,outcome,[6],inactive
same,outcome,[7],inactive
same,outcome,[8],inactive
same,outcome,[9],inactive
same,outcome,[10],inactive
same,outcome,[11],inactive
same,outcome,"MYC, MYC (gene 4609)",inactive
same,outcome,[12],inactive
same,outcome,[13],inactive
same,outcome,[14],inactive
same,outcome,[15],inactive
same,outcome,[16],inactive
same,outcome,[17],inactive
same,outcome,[18],inactive
Cc1cc(C)cc(C)c1,outcome,HGF (gene 3082),inactive
same,outcome,[1],inactive
same,outcome,[2],inactive
same,outcome,[3],inactive
same,outcome,[4],inactive
same,outcome,[5],inactive
same,outcome,[6],inactive
same,outcome,[7],inactive
same,outcome,[8],inactive
same,outcome,[9],inactive
same,outcome,[10],inactive
same,outcome,[11],inactive
same,outcome,"MYC, MYC (gene 4609)",inactive
same,outcome,[12],inactive
same,outcome,[13],inactive
same,outcome,[14],inactive
same,outcome,[15],inactive
same,outcome,[16],inactive
same,outcome,[17],inactive
same,outcome,[18],inactive
O=C(O)C1(c2ccc3c(c2)OC[C@H](Cc2ccc(-c4ccccc4)cc2)[C@H]3O)CCCC1,outcome,HGF (gene 3082),inactive
same,AC50,[1],15.8 µM (active)
same,AC50,[2],64.4 µM (active)
same,AC50,[3],50 µM (active)
same,outcome,[4],inactive
same,outcome,[5],inactive
same,outcome,[6],inactive
same,AC50,[7],88.4 µM (active)
same,outcome,[8],inactive
same,outcome,[9],inactive
same,outcome,[10],inactive
same,outcome,[11],inactive
same,outcome,"MYC, MYC (gene 4609)",inactive
same,outcome,[12],inactive
same,AC50,[13],50 µM (active)
same,AC50,[14],76 µM (active)
same,AC50,[15],80.5 µM (active)
same,AC50,[16],91.5 µM (active)
same,outcome,[17],inactive
same,outcome,[18],inactive
N#Cc1cccnc1,outcome,HGF (gene 3082),inactive
same,outcome,[1],inactive
same,outcome,[2],inactive
same,outcome,[3],inactive
same,outcome,[4],inactive
same,outcome,[5],inactive
same,outcome,[6],inactive
same,outcome,[7],inactive
same,outcome,[8],inactive
same,outcome,[9],inactive
same,outcome,[10],inactive
same,outcome,[11],inactive
same,outcome,"MYC, MYC (gene 4609)",inactive
same,outcome,[12],inactive
same,outcome,[13],inactive
same,outcome,[15],inactive
same,outcome,[16],inactive
same,outcome,[17],inactive
same,outcome,[18],inactive
Oc1cc(Cl)c(Cl)cc1Cl,outcome,HGF (gene 3082),inactive
same,outcome,[1],inactive
same,outcome,[2],inactive
same,outcome,[3],inactive
same,outcome,[4],inactive
same,outcome,[5],inactive
same,AC50,[6],50 µM (active)
same,outcome,[7],inactive
same,outcome,[8],inactive
same,outcome,[9],inactive
same,outcome,[10],inactive
same,outcome,[11],inactive
same,outcome,"MYC, MYC (gene 4609)",inactive
same,outcome,[12],inactive
same,outcome,[13],inactive
same,outcome,[14],inactive
same,outcome,[15],inactive
same,outcome,[16],inactive
same,outcome,[17],inactive
same,outcome,[18],inactive
CC(C)O.CC(C)O.OCCN(CCO)CCO.OCCN(CCO)CCO.[Ti],outcome,HGF (gene 3082),inactive
same,outcome,[1],inactive
same,outcome,[2],inactive
same,outcome,[3],inactive
same,outcome,[4],inactive
same,outcome,[5],inactive
same,outcome,[6],inactive
same,outcome,[7],inactive
same,outcome,[8],inactive
same,outcome,[9],inactive
same,outcome,[10],inactive
same,outcome,[11],inactive
same,outcome,"MYC, MYC (gene 4609)",inactive
same,outcome,[12],inactive
same,outcome,[13],inactive
same,outcome,[14],inactive
same,outcome,[15],inactive
same,outcome,[16],inactive
same,outcome,[17],inactive
same,outcome,[18],inactive
OCCN(CCO)CCO,outcome,HGF (gene 3082),inactive
same,outcome,[1],inactive
same,outcome,[2],inactive
same,outcome,[3],inactive
same,outcome,[4],inactive
same,outcome,[5],inactive
same,outcome,[6],inactive
same,outcome,[7],inactive
same,outcome,[8],inactive
same,outcome,[9],inactive
same,outcome,[10],inactive
same,outcome,[11],inactive
same,outcome,"MYC, MYC (gene 4609)",inactive
same,outcome,[12],inactive
same,outcome,[13],inactive
same,outcome,[14],inactive
same,outcome,[15],inactive
same,outcome,[16],inactive
same,outcome,[17],inactive
same,outcome,[18],inactive
